For 107 molecules, Potency and activity, negative = inhibition results are on record in PubChem BioAssay AID1030 (National Center for Advancing Translational Sciences (NCATS), 2008).

Each structure is given as a SMILES string. Where “and” joins values, the source holds several entries; their conditions need not be identical. Identical values can stand only once. Hit rate of the full screen: of about 220,000 compounds, about 16,000 (7.3%) were called active. Roughly 25% stayed inconclusive and do not appear here. What follows is part of a selection rich in actives, with near analogues and random picks from the rest. Where a call stands in place of a potency, no number is given. Unmarked numbers belong to inactive results. The call rests on the fitted dose curve; in most records, active means well fitted inhibition curve with a large enough effect (not every such curve was filed as active); inconclusive means small, poorly fitted or top-dose-only effect, or another doubt; inactive means no such curve, though single readings can be large or run the other way.
Potency means the concentration at half of the fitted maximal effect.

Sequence of Aldehyde dehydrogenase 1A1 (Homo sapiens) (P00352 whole entry, looked up): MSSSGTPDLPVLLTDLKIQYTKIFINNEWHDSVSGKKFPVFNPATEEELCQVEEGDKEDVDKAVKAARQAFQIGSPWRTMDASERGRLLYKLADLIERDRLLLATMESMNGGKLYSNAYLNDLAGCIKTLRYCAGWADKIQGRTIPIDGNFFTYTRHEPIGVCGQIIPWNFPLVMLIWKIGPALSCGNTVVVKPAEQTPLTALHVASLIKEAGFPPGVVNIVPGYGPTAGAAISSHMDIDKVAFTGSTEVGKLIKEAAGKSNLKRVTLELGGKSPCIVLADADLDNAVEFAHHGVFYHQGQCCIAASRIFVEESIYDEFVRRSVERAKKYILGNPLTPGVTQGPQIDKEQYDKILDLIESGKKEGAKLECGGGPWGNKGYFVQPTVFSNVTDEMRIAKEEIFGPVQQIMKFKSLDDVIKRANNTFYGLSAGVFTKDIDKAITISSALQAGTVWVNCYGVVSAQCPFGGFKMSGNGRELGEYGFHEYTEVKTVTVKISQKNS

The test has as its target Aldehyde dehydrogenase 1A1 (Homo sapiens) (UniProt P00352). Nature of the test: qHTS Assay for Inhibitors of Aldehyde Dehydrogenase 1 (ALDH1A1). The following applies: Purified ALDH1A1, NADH fluorescence, propionaldehyde substrate; series mostly up to 75.3 µM. (qHTS replaces the single test concentration by a dilution series.)
For `CCOC(=O)c1[nH]c2c(c1-c1ccccc1)C(=O)CC(c1ccc(Cl)cc1)C2` (configuration not stated), the Potency result was “inactive”. On the same count and under the same terms, as for `COc1ccc(/C=C/C(=O)Nc2cccnc2)cc1OC`, the entry is “inactive”.

On to `CC(C)=CCC[C@]1(C)[C@@H](CC=C(C)C)C[C@@]2(CC=C(C)C)C(=O)[C@]1(C(=O)C(C)C)C(=O)C(CC=C(C)C)=C2O`, for which the Potency entry is “inactive”. The same measure, in the same setting: as for `CCOc1ccc2sc(NS(=O)(=O)c3ccc(N)cc3)nc2c1`, the entry is “inactive”. On the same count and under the same terms, then `COc1ccc2nc(Nc3nc(-c4ccncc4)cs3)sc2c1`, with “inactive”; and `Cc1c(CN2CCCC(C(=O)c3cccc(Cl)c3)C2)c(=O)n(-c2ccccc2)n1C` (configuration not stated), with “inactive”; and `Oc1oc(-c2ccccc2Br)nc1/C=N/c1ccccn1`, with 11.2 µM (active). With `COc1ccc(/C=C/NC(=O)c2ccc(OC)cc2)cc1`, the Potency is 2.82 µM (active). As to `O=C(Nc1ccc2c(c1)OCCO2)c1ccncc1`, the Potency result is “inactive”. Same read-out and setting: then `COc1ccc(-n2c(=S)[nH]c3sc4c(c3c2=O)CCc2ccccc2-4)cc1`, with 3.98 µM (active); and `O=C1CS(=O)CN1c1ccc(Oc2ccccc2)cc1` (configuration not stated), with “inactive”.

On to `COc1ccc(C(=S)Nc2ccccc2)cc1`, for which the Potency entry is “inactive”. As to `COC(=O)c1c(NC(=O)c2cccs2)sc2c1CCCC2`, the Potency result was “inactive”.

For the molecule `FC(F)(F)c1cccc(-c2nc(COc3ccc(Cl)cc3Cl)no2)c1`, the Potency entry is “inactive”. In the case of `COc1ccc(Cl)cc1N(CC(=O)N1CCCCC1)S(C)(=O)=O`, the Potency entry was “inactive”. On the same count and under the same terms, then `CC/C(=N\NC(=S)NC(C)C)c1ccc(OC(F)F)cc1`, with “inactive”; and `COc1ccc(CC(=O)NC(C)CCc2ccccc2)cc1` (configuration not stated), with 2.51 µM (active); and `CCC(C(=O)OCC(=O)Nc1ccc(C(=O)Nc2ccc(OC)cc2)cc1)c1ccccc1` (configuration not stated), with “inactive”. Take `CC(=O)c1sc(NC(=O)CCCOc2ccccc2C)nc1C`: the Potency result is “inactive”.

`CCSc1nc(C)c(CCOc2cccc(C)c2)c(=O)[nH]1`: the Potency result is “inactive”. On the same count and under the same terms, as for `O=C(/C=C/NCc1ccc(F)cc1)c1ccccc1`, the entry is “inactive”. On the same count and under the same terms, then `COc1ccc(CNC(=O)C2CCN(S(C)(=O)=O)CC2)cc1`, with “inactive”; and `CN1/C(=C\C(=O)c2cccnc2Cl)C(C)(C)c2ccccc21`, with “inactive”; and `CC(C)OCCCNC(=O)c1cc(Sc2ccc(F)cc2)nc2ccccc12`, with “inactive”. In the case of `CCCCN(C)CCC(=O)Nc1ccc(Cl)cc1`, the Potency result is “inactive”. Turning to `Cc1cccc(N=Nc2c(C)[nH]n(-c3ccccc3)c2=O)c1`, the Potency entry is “inactive”.

With `CC(C)c1nc2sc3c(c2c(=O)n1N)CC(C)(C)OC3`, the Potency entry is “inactive”. Same read-out and setting: then `O=C(c1cccc(C(=O)N2CCN(c3ccc(F)cc3)CC2)c1)N1CCN(c2ccc(F)cc2)CC1`, with “inactive”; and `Cc1ccc(F)c(NC(=O)CCc2ccccc2)c1`, with “inactive”. Still for that read-out and setting: as for `O=C1C(Cl)=C(N2CCOCC2)C(=O)N1c1ccccc1`, the entry is “inactive”; as for `COc1cccc(NS(=O)(=O)c2ccc3[nH]cc(C(=O)NCCCOC(C)C)c(=O)c3c2)c1`, 11.2 µM (active). Still for that read-out and setting: then `NC(=S)N/N=C/c1ccc([N+](=O)[O-])cc1`, with “inactive”; and `COc1ccc(OC)c(-n2nnnc2SCC(=O)Nc2cc(C)ccc2OC)c1`, with “inactive”.

Turning to `O=C(Nc1ccc(N2CCN(C(=O)C3CC3)CC2)cc1)c1cccs1`, the Potency result was “inactive”. On the same count and under the same terms, then `CCC(C)NC(=O)CCCc1ccccc1` (configuration not stated), with “inactive”.

With `CCC1=C(C(=O)OC)C(c2cc(OC)ccc2OC)C(C#N)=C(N)O1` (configuration not stated), the Potency is 17.8 µM (active). Still for that read-out and setting: as for `O=C(Nc1nc(-c2cccnc2)cs1)c1ccccc1F`, the entry is “inactive”; as for `CCOC(=O)CNC(=O)CSc1nnc(-c2cccc(OC)c2)n1CC`, “inactive”; as for `COCC(=O)Nc1ccc(Br)cc1`, “inactive”. The same measure, in the same setting: as for `O=C(Cc1ccc2c(c1)CCCC2)Nc1ccccc1Cl`, the figure is 12.6 µM (active). On the same count and under the same terms, as for `O=C(COc1ccc([N+](=O)[O-])cc1Cl)Nn1cnnc1`, the entry is “inactive”. As to `O=C1CC(c2c(F)cccc2Cl)C(n2cncn2)C(O)=C1C1NCCc2ccccc21` (configuration not stated), the Potency entry was “inactive”. Same read-out and setting: then `COCCn1c(Cc2cccn2C)nnc1SCC(=O)Nc1nccs1`, with “inactive”. Take `O=C(COc1ccccc1[N+](=O)[O-])NC1CC1`: the Potency entry is “inactive”. Same read-out and setting: then `O=C(CCS(=O)(=O)c1ccccc1Cl)Nc1ccc(S(=O)(=O)Nc2ncccn2)cc1`, with “inactive”; and `O=C(Nc1nc(-c2ccc(-c3ccccc3)cc2)cs1)c1cnccn1`, with “inactive”; and `Cc1ccccc1-c1n[nH]c(=S)n1/N=C/c1ccc(-c2ccccc2Br)o1`, with 14.1 µM (active). Regarding `CN(C)c1ccnc(Nc2ccc(F)cc2)c1C#N`, the Potency entry was “inactive”.

As to `COc1ccc(C(=O)NCC(=O)N/N=C/c2ccc([N+](=O)[O-])s2)cc1OC`, the Potency entry is “inactive”.

On to `CCOc1ccccc1C(=O)NCc1ccco1`, for which the Potency entry is “inactive”. For `Cc1cc(Cl)ccc1NNC(=O)c1snnc1C`, the Potency entry was “inactive”.

`COc1cc(S(=O)(=O)N2CCOCC2)ccc1NC(=O)COc1ccc(N(C)S(=O)(=O)c2ccc(C)cc2)cc1`: the Potency result is “inactive”. Consider `CC[C@H](C)[C@@H](C(=O)N1CCNCC1)n1cc([C@@H](N)Cc2ccc(O)cc2)nn1`, for which the Potency result is “inactive”.

On to `Nc1c(C(=O)NCc2ccccc2)nnn1Cc1cccc(Cl)c1`, for which the Potency entry was “inactive”. As for `Cc1sc2c(c1C)c(=O)n(-c1ccccc1)c(=O)n2CC(=O)NCC1CCCO1` (configuration not stated), the Potency result was “inactive”.

As to `Cc1ccc(-n2c(O)c(C=Nc3ccc(S(=O)(=O)Nc4ncccn4)cc3)c3ccccc3c2=O)cc1C`, the Potency entry was “inactive”. On the same count and under the same terms, as for `O=C(CC(NS(=O)(=O)c1ccc(Cl)cc1)c1ccco1)NC1CCCC1` (configuration not stated), the entry is “inactive”. For the molecule `O=C(NNS(=O)(=O)c1ccccc1C(F)(F)F)c1cc2ncc(C(F)(F)F)cc2s1`, the Potency entry was “inactive”. Take `CCn1cc(C(=O)N2CCN(Cc3ccc4c(c3)OCO4)CC2)c2cc(OC)c(OC)cc2c1=O`: the Potency was 2.24 µM (active). On the same count and under the same terms, then `CCc1nnc(NC(=O)CSc2nc3c(c(=O)n2-c2ccccc2OC)SCC3)s1`, with 22.4 µM (active); and `Nc1ccc(C(=O)OCC(=O)NC2CCCc3ccccc32)cc1[N+](=O)[O-]` (configuration not stated), with “inactive”. On the same count and under the same terms, then `CCn1c(CNC(=O)c2ccco2)nnc1SCC(=O)Nc1cccc(F)c1`, with “inactive”; and `Cc1ccc(S(=O)(=O)N(C)C)cc1NC(=O)COC(=O)c1c(C)noc1C`, with “inactive”; and `C[N+]1(CC(O)COc2ccccc2)CCN(C(=O)c2ccc([N+](=O)[O-])cc2)CC1` (configuration not stated), with “inactive”. On the same count and under the same terms, then `Cc1ccc(-n2[nH]c(C)c(/C=N/N3C(=O)c4cccc5cccc(c45)C3=O)c2=O)cc1`, with “inactive”; and `CC(C)n1c(CN2CCN(Cc3ccccc3)CC2)nc2ccccc21`, with “inactive”; and `COc1ccc(OC)c(S(=O)(=O)Nc2ccccc2F)c1`, with “inactive”.

With `COc1ccc2c(c1)CCc1c(C(=O)Nc3c(C)n(C)n(-c4ccccc4)c3=O)noc1-2`, the Potency result was “inactive”. Consider `COc1ccc(S(=O)(=O)N/N=C\c2ccc(OC)c(COc3ccc(C)cc3[N+](=O)[O-])c2)cc1`, for which the Potency is 14.1 µM (active). Take `CN(C)CCCSc1ccccc1NC(=O)/C=C/c1ccccc1`: the Potency result is “inactive”. Same read-out and setting: then `O=[N+]([O-])c1ccccc1N/N=C1\CCc2ccccc21`, with “inactive”; and `CCCCCCCC1=Cc2ccc(F)cc2C(C(C(=O)OC)C(=O)OC)N1C(=O)OC` (configuration not stated), with “inactive”. Same read-out and setting: then `CCN1C(=O)/C(=C2/Sc3ccccc3N2CCCS(=O)(=O)O)SC1=S`, with “inactive”; and `CSCC(NS(=O)(=O)c1ccc(C)cc1)C(=O)O` (configuration not stated), with “inactive”; and `Cc1onc(C(=O)NCc2ccc(F)cc2)c1[N+](=O)[O-]`, with “inactive”. On the same count and under the same terms, as for `COC(=O)c1ccc(NCC(=O)c2ccccc2)cc1`, the figure is 11.2 µM (active).

With `Cn1nnc(NC(=O)CSc2ncn[nH]2)n1`, the Potency result was “inactive”.

In the case of `COc1ccccc1OCc1ccc(C(=O)N2CCN(C)CC2)o1`, the Potency result is “inactive”.

Take `CC(C)(C)c1cnnn1-c1ccc([N+](=O)[O-])cc1`: the Potency entry was “inactive”. The same measure, in the same setting: as for `CCc1n[nH]c(=S)n1/N=C/c1c[nH]c2ccc(Br)cc12`, the entry is “inactive”; as for `COc1ccccc1NC(=O)CSc1nnc(C)n1CC1CCCO1` (configuration not stated), “inactive”; as for `Cc1cc(C)n2nc(SCC(N)=O)nc2n1`, “inactive”.

Consider `CSCCC(NS(=O)(=O)/C=C/c1ccccc1)C(=O)N1CCC(C)CC1` (configuration not stated), for which the Potency is 14.1 µM (active).

As to `Cn1c(=O)[nH]c(=O)c2c1nc(NCCCn1ccnc1)n2Cc1cccc(Br)c1`, the Potency result was “inactive”.

Consider `O=C(O)c1ccc2c3c(cccc13)C(=O)N(OS(=O)(=O)c1ccccc1)C2=O`, for which the Potency result was “inactive”. Same read-out and setting: as for `ClC1(Cl)CC1CSc1ncn[nH]1` (configuration not stated), the entry is “inactive”.

As for `O=[N+]([O-])c1ccccc1OCCCCN1CCCCC1`, the Potency result is “inactive”. With `Fc1ccc(CNc2nc3ccccc3n3nnnc23)cc1`, the Potency entry is “inactive”. The same measure, in the same setting: then `C/C(=N/Nc1ccc(Cl)cc1)c1cnnc(-c2ccccc2)n1`, with “inactive”.

Consider `Cc1ccccc1CN1CCN(C(=O)c2cccc(F)c2)CC1`, for which the Potency is 15.8 µM (active). The same measure, in the same setting: then `Cc1nn(C(=O)c2ccoc2C)c(N)c1-c1ccccc1`, with “inactive”. Same read-out and setting: as for `CN1CCN(CC(=O)Nc2cccc([N+](=O)[O-])c2)CC1`, the entry is “inactive”. Turning to `Clc1ccccc1CSc1nnc(-c2ccco2)c(-c2ccco2)n1`, the Potency is 10 µM (active). As for `COc1ccc(C2CC(c3cccs3)=NN2C(=O)CSc2nncs2)cc1OC` (configuration not stated), the Potency entry is “inactive”.

`CCCCN1C(=O)/C(=C(/C#N)C(N)=O)c2ccccc21`: the Potency was 7.08 µM (active). On the same count and under the same terms, as for `CCc1ccccc1NC(=O)CSc1nnc(-c2ccncc2)o1`, the entry is “inactive”. Same read-out and setting: then `Cc1ccsc1C1C(C#N)=C(N)OC2=C1C(=O)CC(C)C2` (configuration not stated), with “inactive”; and `COc1ccc2[nH]c(C)c(CCN(Cc3cccs3)C(=S)Nc3ccccc3OC)c2c1`, with 25.1 µM (active); and `COC(=O)C1C(=O)NCC1c1ccc(OC)cc1` (configuration not stated), with “inactive”.

As for `O=C1C[C@@H](O)[C@@H](O)[C@H]2[C@@H]3C(=O)N(Cc4ccc5c(c4)OCO5)C(=O)[C@@H]3CC[C@H]12`, the activity, negative = inhibition was -12% [at 13.5 µM] and -15.2% [at 13.5 µM]. As to `O=C(CSc1nnc(C2CC2)n1Cc1ccccc1)Nc1cccnc1Cl`, the Potency result is “inactive”. Still for that read-out and setting: as for `Cc1cccc(N2C(=O)SC(SC(=Nc3ccccc3)Nc3ccccc3)C2=O)c1` (configuration not stated), the figure is 15.8 µM (active); as for `CC1CCCCC1NC(=O)C1CCCN1S(=O)(=O)c1cccc2nsnc12` (configuration not stated), “inactive”; as for `CCN(C(=O)COC(=O)c1cc(S(=O)(=O)N2CCc3ccccc32)ccc1OC)C1CCS(=O)(=O)C1` (configuration not stated), “inactive”. As to `CCn1c(SCC(=O)NCc2ccco2)nnc1-c1ccc(N)cc1`, the Potency result is “inactive”.

In the case of `Cc1ccc(N(C(=O)c2ccc(S(=O)(=O)N(C)C)cc2)C2C=CS(=O)(=O)C2)cc1` (configuration not stated), the Potency result was “inactive”. Same read-out and setting: as for `CN1CCN(c2nc3c(c(=O)[nH]c(=O)n3C)n2Cc2cccc3ccccc23)CC1`, the figure is 25.1 µM (active).
